Reference: PubChem BioAssay AID485270 (The Scripps Research Institute Molecular Screening Center, 2010)
Where “and” joins values, the source holds several entries; their conditions need not be identical. Equal values may be shown once. In all, about 330,000 compounds went through this assay and about 5,800 (1.8%) were called active. No stated cut-off is given here; in the data, active means inhibition mostly above about 38% (no sharp cut-off); inactive means mostly below about 40%. The entries come from a sample that favours actives as a whole. A structure can be active in one record and inactive in another.

What follows are molecules tested against Orexin/Hypocretin receptor type 1 (Homo sapiens) (UniProt O43613) (assay: blocks the human orexin 1 receptor (AID 485270;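 further: 0% = agonist challenge alone and 100% = reference antagonist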)). Settings: OX1R-expressing cells, FRET antagonist read-out; at 6.6 µM; stronger effect = higher value.
Chain of Orexin/Hypocretin receptor type 1 (Homo sapiens) (O43613 whole entry, looked up): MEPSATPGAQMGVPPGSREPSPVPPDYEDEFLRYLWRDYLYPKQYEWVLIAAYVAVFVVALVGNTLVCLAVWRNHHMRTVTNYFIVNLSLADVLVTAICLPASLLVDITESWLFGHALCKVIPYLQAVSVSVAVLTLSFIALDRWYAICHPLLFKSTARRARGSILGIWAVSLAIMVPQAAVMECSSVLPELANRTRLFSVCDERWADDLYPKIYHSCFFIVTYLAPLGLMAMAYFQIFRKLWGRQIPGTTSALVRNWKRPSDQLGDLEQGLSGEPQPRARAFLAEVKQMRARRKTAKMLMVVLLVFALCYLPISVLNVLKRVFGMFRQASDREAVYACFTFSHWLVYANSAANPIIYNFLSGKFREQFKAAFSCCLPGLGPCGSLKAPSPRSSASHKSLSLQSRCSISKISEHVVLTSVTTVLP

inhibition, inactive:
Cc1nc(N2CCOCC2)nc2c1CCCC2 5.29%
CCC(CO)Oc1cc(NC(=O)c2cccc(F)c2)c2ncn(C(C)C)c2c1 (stereo not given) 10.7%
O=C(Cc1c(F)cccc1Cl)Nc1ccc(-n2cnnn2)cc1 3.25%
Cc1ccc(C)c(NC(=O)CN(C)C(=O)COc2ccc3ccccc3c2)c1 19.9%
O=C(NCCc1c[nH]c2ccccc12)c1cc2ccccc2oc1=O 1.13%
CN(c1ccccc1)S(=O)(=O)c1cccc(NC(=O)Cc2c(F)cccc2Cl)c1 26.3%
Cc1ccc(S(=O)(=O)N(C)C)cc1NC(=O)C(C)OC(=O)c1ccc2ccccc2n1 (stereo not given) 7.22%
Cc1ccc(S(=O)(=O)NC[C@H]2O[C@@H](n3cnc4c(N)ncnc43)[C@H](O)[C@@H]2O)s1 -6.3%
CC(NC(=O)COC(=O)CCC(=O)c1ccc(Cl)cc1)c1ccccc1 (stereo not given) 10.1%
Cc1ccc(NC(=O)CN(C)CC(=O)Nc2cccc(F)c2)cc1[N+](=O)[O-] 30%
CSc1ccc(/C=N\NC(=O)CC(=O)NC(C)C)cc1 9.93%
O=C(COC(=O)c1ccc(F)cc1)Nc1ccc2c(c1)OCO2 7.07%
O=C(COc1ccc([N+](=O)[O-])cc1Cl)Nc1ccc2[nH]c(=O)[nH]c2c1 9.15%
Cn1nnnc1SCC(=O)Nc1cccc(S(=O)(=O)N2CCCCC2)c1 12%
O=C(N[C@@H]1C/C=C\C[C@@H](CC(=O)N(CCO)Cc2ccccc2)C(=O)N[C@H](Cc2ccccc2)COC1=O)OCC1c2ccccc2-c2ccccc21 9.35%
Cc1ccc(S(=O)(=O)NCC(C)NS(C)(=O)=O)cc1 (stereo not given) 4.32%
O=C(NCC1CC1)c1onc(CSc2ccccc2)c1C(=O)NCC1CC1 28.4%
COc1cccc(CNC(=O)COC(=O)CN2C(=O)NC3(CCCCC3C)C2=O)c1 (stereo not given) 4.53%
Nc1ncnc2c1ncn2[C@@H]1O[C@H](CNCc2cccn2-c2nccs2)[C@@H](O)[C@H]1O 5.52%
COc1ccc(S(=O)(=O)N(C)C[C@H]2Oc3ccc(NS(=O)(=O)c4cccs4)cc3CC(=O)N([C@H](C)CO)C[C@H]2C)cc1 8.61%
COc1ccc(NC(=O)CN2C(=O)CSc3ccc(S(=O)(=O)N4CCC(C)CC4)cc32)cc1 3.75%
Cc1c(NC(=O)C(C)OC(=O)c2ccccc2O)c(=O)n(-c2ccccc2)n1C (stereo not given) 5.32%
Cn1cccc1C(=O)OCC(=O)NCCc1ccccc1 5.82%
COc1ccc([N+](=O)[O-])cc1NC(=O)CCc1ccccc1 28.9%
Cc1ccc(S(=O)(=O)N2C3C=CC(C3)C2C(=O)O)cc1 (stereo not given) 7.96%
CC(=O)c1c(OCC(=O)N(C)C2CCCCC2)ccc2c(C)cc(=O)oc12 2.71%
Cc1ccc(S(=O)(=O)N2CCN(C(=O)CN3C(=O)NC(C)(c4ccc(Cl)cc4)C3=O)CC2)c(C)c1 (stereo not given) 4.7%
Cc1c(NC(=O)CN(C)CC(=O)Nc2ccc(F)c(F)c2F)c(=O)n(-c2ccccc2)n1C 4.65%
O=C(C[C@@H]1C/C=C\CCC(=O)OC[C@@H]2CCCN2C1=O)NCCO 4.18%
CC(=O)C[C@H](O)CC(=O)[C@@H]1OC(=O)[C@@H](C)C/C=C\Cc2ccccc21 0.77%
Cc1nnc2n1N=C(c1ccccc1)CS2 -1.51%
Cc1cccc(NS(=O)(=O)c2ccc(C)c(C(N)=O)c2)c1 19.2%
O=C(CCC(=O)c1cccs1)Nc1nc2ccccc2s1 6.48%
CC1CCCCC12NC(=O)N(CC(=O)OCc1c(F)cccc1Cl)C2=O (stereo not given) 11.8%
CC(=O)c1c(C)[nH]c(C(=O)COC(=O)c2cccs2)c1C 15%
C=CC[C@@H](CC(=O)N[C@@H](CO)Cc1ccccc1)C(=O)N[C@H](COC(=O)[C@H](CC=C)CC(=O)OC(C)(C)C)Cc1ccccc1 3.4%
Oc1ccc(N=Cc2sc3ccccc3c2Cl)cc1 36.6%
CCOC(=O)[C@@H]1[C@H]2COc3ccc(Br)cc3[C@H]2N2C(=O)N(c3ccc(C)cc3)C(=O)[C@@]12C 10.5%
COc1cccc(-c2sc3ccc(OC)cc3c2-c2ccc(OCCN3CCCCC3)cc2)c1 3.65%
Cc1ccc(NC(=O)COC(=O)C2CC2)cc1S(=O)(=O)N1CCOCC1 4.49%
C=CCn1c(SCC(=O)NCc2ccccc2)nnc1-c1cc(Br)ccc1O 13.4%
N#CCCN(C(=O)COC(=O)c1ccc2c(c1)OCCO2)c1ccccc1 11%
O=C(CN1C(=O)NC2(CCCCCCC2)C1=O)NCc1ccc(F)cc1 8.6%
COc1ccc(S(=O)(=O)Nc2cccc3c2O[C@H](CN(C)S(=O)(=O)c2ccc(OC)cc2)[C@@H](C)CN([C@H](C)CO)C3=O)cc1 -2.59%
COc1ccccc1CNC(=O)C1CCCN(S(=O)(=O)c2cccc3cccnc23)C1 (stereo not given) 11.7%
CCSc1nsc(NC(=O)Nc2ccccc2OC)n1 6.99%
Cc1ccc(-c2noc(CSc3nnc(-c4ccncc4)n3-c3ccc(F)cc3)n2)cc1 13.8%
CC(C)n1cnc2c(NCc3ccccc3)cc(OCC3CCN(C)CC3)cc21 19.4%
Cc1ccc(S(=O)(=O)NNC(=O)Nc2cccc3ccccc23)cc1 21.8%
COc1cc(OC)cc(C(=O)NNC(=O)Cc2cccs2)c1 1.69%
CC(C)n1ncc2c(C(=O)Nc3ccc(CC#N)cc3)cc(C3CC3)nc21 4.43%
CSCCC(NC(=O)c1ccc(=O)n(C)n1)c1nc2ccccc2[nH]1 (stereo not given) 12.2%
O=C(O)C1CCCN(S(=O)(=O)c2cccc3cccnc23)C1 (stereo not given) 4.71%
C#CCOCCOCCOCCNc1nc(N2CCN(C(=O)[C@H](CCC(=O)O)n3cc(CN)nn3)CC2)nc(N2CCN(C(=O)[C@H](CCC(=O)O)n3cc(CN)nn3)CC2)n1 4.4%
Cn1cncc1C#Cc1c(-c2ccsc2)sc2ccccc12 10.4%
Cc1ccc(-n2nc3ccc(NC(=O)/C=C/c4ccco4)cc3n2)cc1C 21.4%
CCCNC(=O)C1CC(=O)N(c2ccc(OCC(=O)Nc3cccc(C)c3C)cc2)C1 (stereo not given) 7.42%
CC[C@]12c3[nH]c4ccc(OC)cc4c3CCN1C(=O)C(CC(=O)NCc1ccco1)C[C@@H]2C(=O)N1CCN(C(=O)C2CC2)CC1 (stereo not given in full) 6.49%
O=C(Nc1cccc(Br)c1)c1ccc2snnc2c1 28.6%
O=C(COC(=O)/C=C/c1cccc(Cl)c1)NCc1cccs1 5.6%
COc1ccc(CCNC(=O)Cn2c(=O)n(CC3CCCO3)c(=O)c3ccccc32)cc1OC (stereo not given) 7.5%
O=C1OCCN1C(=O)[C@H]1[C@H](c2ccc(Cl)cc2)C(c2cccc(Cl)c2)=NN1c1ccc(Br)cc1 -1.81%
Cc1cccc(-n2ncc3c(=O)[nH]c(SCC(=O)Nc4cc(C)on4)nc32)c1 10.5%
C#CCOCCOCCOCCNc1nc(N2CCN(C(=O)[C@H](CO)n3cc([C@@H](N)C(C)C)nn3)CC2)nc(N2CCN(C(=O)[C@H](CCC(=O)O)n3cc([C@@H](N)[C@H](C)CC)nn3)CC2)n1 3.25%
CCOC(=O)C1CCCN(C(=O)CSc2nnc3nc(C)cc(C)n23)C1 (stereo not given) 0.28%
Cc1ccccc1N1CC(C(=O)Nc2ccc(S(=O)(=O)N3CCCC3)cc2)CC1=O (stereo not given) 15.4%
O=C(NCCCCCCNC(=O)NCc1ccco1)NCc1ccco1 10.8%
O=C(Oc1ccc(Br)cc1C(=S)N1CCOCC1)c1cccc([N+](=O)[O-])c1 18.1%
CC1(C(=O)N/N=C/c2cc3c(cc2Br)OCO3)CC1(Br)Br (stereo not given) 26.7%

inhibition, 41% (active) and 49.5% (inactive):
O=C(Cn1c[n+](CC(=O)c2ccc([N+](=O)[O-])cc2)cn1)c1ccc([N+](=O)[O-])cc1

inhibition, active:
Cc1ccc2c(c1)nnc1nnc(SCC(=O)O)n12 89.5%
Cc1cccn2c(=O)c3cc(C(=O)NCCN4CCOCC4)c(=N)n(Cc4cccnc4)c3nc12 69.1%
Cc1noc(C)c1CSCC(=O)Nc1nc2ccc(Oc3ccccc3)cc2s1 76%
Cc1cccc(NS(=O)(=O)c2cccc(C(=O)NNC(=O)c3ccccc3O)c2)c1 29.7%
CC(=O)N/N=C/c1cc2c(cc1[N+](=O)[O-])OCO2 98.3%
COc1cc(NC(=O)COC(=O)c2ccc([N+](=O)[O-])s2)cc(OC)c1OC 47.4%
CN1CCN(/N=C/c2ccc(-c3ccc([N+](=O)[O-])cc3)o2)CC1 83.2%
COc1cc(NC(=O)c2ccccc2NS(=O)(=O)c2ccc(Cl)s2)cc(OC)c1 72.7%
Cc1onc(-c2ccccc2Cl)c1C(=O)NCCn1ccc2ccccc21 69.4%
COc1cccc(C(=O)NC(=O)Nc2nc(C)cc(C(F)(F)F)n2)c1 64.4%
COc1cccc(/C=N/NC(=O)c2[nH]nc3c2CCc2ccccc2-3)c1O 75.7%
O=C(OCC(=O)N1CCN(c2ccccc2)CC1)c1ccc([N+](=O)[O-])s1 42.6%
C/C(N)=C(/C#N)C(=O)COC(=O)c1cc(-c2ccc(C)cc2)nc2ccccc12 86.7%
CSc1ccccc1OCc1cc(C(=O)N(C)CCc2c(C)n[nH]c2C)no1 43.7%
O=C(Nc1sc2c(c1-c1nc3ccccc3[nH]1)CCCC2)C1CC1 46.5%
